# nsP2pro inh: CHIKV nsP2 protease inhibition, primary qHTS | AID 1964107 | Potency, µM (top dose mostly 24.9 µM), inactives show at the top dose activity change, negative = inhibition, usual class: inhibitors | 31,000 tested, 1.1% active | FRET peptide cleavage, nsP2pro, fluorescence 1 h; also: nearly all actives have a fitted effect of over 60% in size
#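 FRET cleavage of 2.5 uM peptide 2 by 150 nM CHIKV protease domain at pH 8.0 (Tris, Tween 20). Compounds at 7 concentrations (up to 25 uM) preincubated 15 min. Fluorescence read after 1 h at room temperature.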
# CHIKV nsP2 cell: cell-based CHIKV nsP2 protease inhibition, secondary; cell-based CHIKV nsP2 protease reporter assay; Potency, µM (series often up to 51.1 µM), without a hit: at the top dose activity change, negative = inhibition, usual class: inhibitors; shares compounds with nsP2pro inh; AID 1964100; 450 tested, 10% active; also: nearly all actives have a fitted effect of over 70% in size
# CHIKV NSP2 FL: inhibits full-length CHIKV NSP2 enzyme; Potency, µM (series often up to 50.7 µM), inactives show at the top dose activity change, negative = inhibition, actives largely listed as inhibitors; shares compounds with nsP2pro inh; Full-length CHIKV NSP2 protease enzymatic counterscreen; AID 1964101; 410 tested, 39% active; also: nearly all actives have a fitted effect of over 65% in size
# Furin counterscr: inhibits human furin in a CHIKV nsP2 protease selectivity counterscreen; AID 1964102; Recombinant human furin enzymatic counterscreen, fluorogenic substrate; shares compounds with nsP2pro inh; Potency, µM (highest dose often 50.6 µM), inactives show at the top dose activity change, negative = inhibition, actives largely listed as inhibitors; 410 tested, 6% active
# NS23 peptide cs: nsP2pro inhibition on native NS2/3 peptide substrate; shares compounds with nsP2pro inh; Purified CHIKV nsP2 protease, endogenous NS2/3 peptide cleavage; Potency, µM (doses to about 51 µM), inactives show at the top dose activity change, negative = inhibition, most hits filed as inhibitors; 410 tested, 34% active; AID 1964103; also: nearly all actives have a fitted effect of over 55% in size
# Papain cs: selectivity counter-screen for CHIKV nsP2 protease inhibitors: papain | 410 tested, 5% active | shares compounds with nsP2pro inh | Potency, µM (highest dose often 51 µM), for the others: top-dose activity change, negative = inhibition, hits mostly inhibitors | AID 1964104 | purified papain protease activity, enzymatic inhibition
# Target sequence (P00784 whole entry, looked up): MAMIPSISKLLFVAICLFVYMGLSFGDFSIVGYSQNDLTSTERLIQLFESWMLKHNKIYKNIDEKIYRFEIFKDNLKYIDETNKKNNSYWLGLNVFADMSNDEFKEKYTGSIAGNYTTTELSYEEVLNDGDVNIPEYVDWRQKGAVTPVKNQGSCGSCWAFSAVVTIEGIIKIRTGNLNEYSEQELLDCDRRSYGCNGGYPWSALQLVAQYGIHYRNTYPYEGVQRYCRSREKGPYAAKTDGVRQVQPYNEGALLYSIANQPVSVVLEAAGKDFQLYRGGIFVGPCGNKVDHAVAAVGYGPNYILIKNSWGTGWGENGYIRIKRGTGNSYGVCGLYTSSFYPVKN
# nsP2pro confirm: confirmation of CHIKV nsP2 protease inhibitors; shares compounds with nsP2pro inh; CHIKV nsP2 protease enzymatic activity, qHTS; Potency, µM (titrated, usually from 25.5 µM), without a hit: at the highest dose activity change, negative = inhibition, hits mostly inhibitors; 410 tested, 43% active; AID 1964105; also: nearly all actives have a fitted effect of over 75% in size
# HCV NS3 counter: inhibits HCV NS3/4A protease in an nsP2pro selectivity counterscreen | shares compounds with nsP2pro inh | HCV NS3/4A protease biochemical counterscreen | Potency, µM (top dose mostly 50.9 µM), usual class: inhibitors | 410 tested, 20% active; also: nearly all actives have a fitted effect of over 55% in size
# Starred values were filed as active, the others as inactive; i = inactive; ? = inconclusive; ! = not active in a repeat; [ ] = remark or other dose. The full list was thinned out, with hits kept by preference. Calls follow the shape of the full dose curve. % is scaled to controls: 0 for no effect and ±100 for the full control effect; potency is read from the fitted curve at half-maximal effect.
SMILES,nsP2pro inh,others
O=S(=O)(Nc1ccccc1)c1ccc(NCc2cccc(Cl)c2O)cc1,-23.3%,
COC(=O)[C@]12CCC(C)(C)C[C@H]1[C@H]1C(=O)C=C3[C@@]4(C)C=C(C#N)C(=O)C(C)(C)[C@@H]4CC[C@@]3(C)[C@]1(C)CC2,?,CHIKV nsP2 cell=?;CHIKV NSP2 FL=?;Furin counterscr=-2.9%;NS23 peptide cs=?;Papain cs=?;nsP2pro confirm=?;HCV NS3 counter=i
O=C(Nc1ccc2[nH]c(=O)oc2c1)C(=O)N1CCC(Cc2ccc(F)cc2)CC1,-5.2%,
CC(=O)NC1CC2(CCN(C(=O)CCCNC(=O)OC(C)(C)C)CC2)Oc2ccccc21 (stereo not given),?,CHIKV nsP2 cell=-3.7%;CHIKV NSP2 FL=-72.3%;Furin counterscr=-4.5%;NS23 peptide cs=?;Papain cs=-4.3%;nsP2pro confirm=?;HCV NS3 counter=?
Cc1cc2[nH]c3c(=O)n(Cc4ccccc4F)ncc3c2s1,1.5%,
Nc1ccccc1NC(=O)CCCCCCC(=O)Nc1ccccc1,7.6%,
C/C=C(\C)C(=O)OC1C[C@@]2(COC(C)=O)O[C@H]2/C=C\[C@@]2(C)O[C@@H]2[C@H]2OC(=O)C(COC(C)=O)=C12 (stereo not given in full),3.42µM*,CHIKV nsP2 cell=-0.3%[17.6 µM];CHIKV NSP2 FL=?;Furin counterscr=-8.3%[17.3 µM];NS23 peptide cs=?;Papain cs=-9.1%[17.2 µM];nsP2pro confirm=3.47µM*;HCV NS3 counter=?
Cc1ccc(C2(O)CCN(c3nc(C)ccc3C(N)=O)CC2)nc1,4.7%,
Clc1cc(Cl)c(OCC#CI)cc1Cl,4.42µM*,CHIKV nsP2 cell=?;CHIKV NSP2 FL=7.11µM*;Furin counterscr=8.96µM*;NS23 peptide cs=5.04µM*;Papain cs=-18.3%[17.2 µM];nsP2pro confirm=2.19µM*;HCV NS3 counter=i
O=C(NC1CCCCC1)O[C@@H]1CO[C@H]2[C@@H]1OC[C@@H]2NS(=O)(=O)c1ccc(Cl)cc1,-20.9%,
COc1ccc(-c2nc3ccccc3s2)cc1,i,
CC(=O)OC1(C)CC(O)C2(O)C=COC(OC3OC(CO)C(O)C(O)C3O)C12 (stereo not given),-1.7%[10 µM],
O=C([C@H](Cc1ccc(O[S+](=O)([O-])c2cccc3cnccc23)cc1)N[S+](=O)([O-])c1cccnc1)N1CCN(c2ccccc2)CC1,-0.5%,
COc1cc(/C=C/C(=O)OC2CC(OC(C)=O)C(OC(C)=O)C3C2CCC2C(=O)OC(c4ccoc4)CC23C)ccc1O[C@@H]1O[C@H](CO)[C@@H](O)[C@H](O)[C@H]1O (stereo not given in full),-22.5%[10 µM],
COC(=O)[C@H](O)[C@H]1C(C)(C)[C@H](OC(C)=O)[C@@]2(O)C(=O)[C@]1(C)C1CC[C@]3(C)C(CC(=O)O[C@H]3c3ccoc3)[C@]13O[C@@H]32 (stereo not given in full),?,CHIKV nsP2 cell=-0.4%[17.6 µM];CHIKV NSP2 FL=?;Furin counterscr=-4.1%[17.3 µM];NS23 peptide cs=3.7%[17.2 µM];Papain cs=-7.9%[17.2 µM];nsP2pro confirm=-13.8%[8.62 µM];HCV NS3 counter=?
COC(=O)[C@H](OC(C)=O)[C@H]1C(C)(C)C(=O)[C@H]2CC3=C4CC(=O)O[C@@H](c5ccoc5)[C@]4(C)CCC3[C@@]1(C)C2=O (stereo not given in full),-10.0%[10 µM],
OC[C@H]1O[C@@H](O[C@H]2[C@H](OCCc3ccccc3)O[C@H](CO)[C@@H](O)[C@@H]2O)[C@H](O)[C@@H](O)[C@@H]1O,46.9%[10 µM],
COc1cc(C(=O)N2CCC(Cc3nc(C(C)C)no3)CC2)cc(OC)c1OC,i,
NC(=Nc1ccc(CCNCc2cccc(Cl)c2)cc1)c1cccs1,18.3%,
N#Cc1cn([C@@H]2O[C@H](CO)[C@H](O)[C@@H]2O)c2ncnc(N)c12,-4.4%,
COc1cccc(-c2ccc(=O)n(CC(=O)NCCc3ccccc3)n2)c1,-1.1%,
CC(C)(NS(=O)(=O)c1ccc2c(Cl)cnc(N=C(N)N)c2c1)C(=O)O,-18.3%,
c1cncc(C2=NOC3(CCN(C4COC4)CC3)C2)c1,1.9%[39.2 µM],
Cc1ccc(C(c2sc3nc(-c4ccco4)nn3c2O)N2CCOCC2)cc1 (stereo not given),?,CHIKV nsP2 cell=-13.9%;CHIKV NSP2 FL=-7.3%;Furin counterscr=-9.1%;NS23 peptide cs=0.8%;Papain cs=-18.6%;nsP2pro confirm=-23.3%;HCV NS3 counter=i
c1cc(NCCc2c[nH]c3ccccc23)cc(Nc2ccncc2)c1,47.7%,
SMILES,nsP2pro inh,others
Cc1cccc2c3c(ccc12)C1=C(C(=O)C3=O)[C@@H](C)CO1,?,CHIKV nsP2 cell=-15.3%;CHIKV NSP2 FL=10.3µM*;Furin counterscr=-16.0%;NS23 peptide cs=?;Papain cs=?;nsP2pro confirm=10µM*;HCV NS3 counter=i
O=C1CCCC2=C1C(c1[nH]ncc1Cl)N=C(Nc1nc3cccc(Cl)c3o1)N2 (stereo not given),i,
Cn1nc(CN2CCOCC2)c2c1CCN(S(=O)(=O)c1cccnc1)C2,-4.7%,
COC(=O)CNC(=O)NCCc1ncc(C)n1C1CCCCCC1,1.7%,
O=C(c1ccncc1)N1CCCC(CN2CCCC2)CC1 (stereo not given),-7.4%,
O=C1NC(Cc2c[nH]c3ccccc23)C(=O)NC1Cc1c[nH]c2ccccc12 (stereo not given),6.1µM*,CHIKV nsP2 cell=-1.4%[33.5 µM];CHIKV NSP2 FL=-15.4%[33.5 µM];Furin counterscr=-4.7%[33.5 µM];NS23 peptide cs=-20.6%[33.5 µM];Papain cs=?;nsP2pro confirm=-39.3%[16.7 µM];HCV NS3 counter=i
CCOc1ccc(NC(=O)c2cnc(N3CCCCC3)c3ccccc23)cc1,1.6%,
CC(=O)Oc1cc2c(s1)CCN(C(C(=O)C1CC1)c1ccccc1F)C2 (stereo not given),?,CHIKV nsP2 cell=1.7%;CHIKV NSP2 FL=?;Furin counterscr=-10.3%;NS23 peptide cs=?;Papain cs=?;nsP2pro confirm=?;HCV NS3 counter=i
CCOC(=O)C(Cc1ccccc1)NC(=O)Cn1nnc(-c2ccc(C)cc2)n1 (stereo not given),-19.6%,
COc1ccccc1OC1(C(=O)O)CCN(Cc2cccnc2)CC1,0.8%,
O=C(O[C@@H]1Cc2c(O)cc(O)cc2O[C@@H]1c1cc(O)c(O)c(O)c1)c1cc(O)c(O)c(O)c1,4.42µM*!,CHIKV nsP2 cell=-26.8%;CHIKV NSP2 FL=?;Furin counterscr=?;NS23 peptide cs=5.8µM*;Papain cs=?;nsP2pro confirm=4.49µM*;HCV NS3 counter=?
CCOc1ccc(CCNC(=O)c2cc3ncccc3n2Cc2cccc(C)n2)cc1OCC,i,
CC(=O)O[C@H]1CC2C(COC(=O)CC(C)C)=CO[C@@H](OC(=O)CC(C)C)C2[C@]12CO2 (stereo not given in full),-20.1%[10 µM],
CCOC(=O)c1ccc(O)c2ncc(NCC3CCCN(CCc4ccccc4)C3)cc12 (stereo not given),i,
CCOc1ccc(NC(=O)c2nc(S(=O)(=O)Cc3ccccc3)ncc2Cl)cc1,144.5%,
N#CC1=C2SCN(C3CCCCC3)CN2C(=O)CC1c1ccc(F)cc1 (stereo not given),?,CHIKV nsP2 cell=?;CHIKV NSP2 FL=-1.7%;Furin counterscr=-7.2%;NS23 peptide cs=1.83µM*;Papain cs=-13.0%;nsP2pro confirm=12.6µM*;HCV NS3 counter=i
COc1ccccc1C(=O)NCCc1nc2ccccc2n1CCOc1ccc(C)cc1,-3.4%,
COc1ccc(CN2CC3(CCN(S(=O)(=O)c4c(C)nn(C)c4C)CC3)C2=O)cc1,-12.0%,
C=C(C)C(=O)O[C@H]1[C@H]2C(=C)C(=O)O[C@@H]2C[C@@H](C)[C@@H]2O[C@@H]2C(=O)[C@](C)(O)[C@@H]1OC(=O)C(=C)C,-3.2%[10 µM],
CC(=O)O[C@@]1(C)C[C@@H](O)[C@]2(O)C=CO[C@@H](O[C@@H]3O[C@H](CO)[C@@H](O)[C@H](O)[C@H]3O)[C@@H]21,-4.1%[10 µM],
Cc1cc(C)nc(NC(=S)N2CCN(c3ccc(Cl)c(Cl)c3Cl)CC2)c1,i,
O=[N+]([O-])c1ccc(S(=O)(=O)c2ccc(Cl)cc2)nc1,0.316µM*,CHIKV nsP2 cell=2.06µM*;CHIKV NSP2 FL=0.73µM*;Furin counterscr=16.3µM*;NS23 peptide cs=1.83µM*;Papain cs=-10.5%;nsP2pro confirm=0.449µM*;HCV NS3 counter=5.17µM*
COc1ccc(S(=O)(=O)Nc2ccc(C)n(CC(=O)O)c2=O)cc1,-10.7%,
CC1(C)[C@H]2CC[C@@H](CNC(=O)C3CC3)[C@@H]1C2,3.1%[39.2 µM],

# Screens: PubChem, National Center for Advancing Translational Sciences (NCATS)
